We go through nine molecules from PubChem BioAssay (NCI).

About 83,000 compounds went through this panel and 20% of them were active in at least one assay; those are over-represented in the sample as a whole.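 Cells were grown in 96-well plates and exposed to the test compound at a single concentration for 48 hours; results are reported as percent growth, with values below 10 considered active.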 Unmarked numbers belong to inactive results. Active and inactive are the calls of the source.

Among the test systems are RPMI-8226 leukemia; OVCAR-8 ovarian; OVCAR-5 ovarian; OVCAR-4 ovarian; SK-OV-3 ovarian; IGROV1 ovarian; OVCAR-3 ovarian; HS 578T breast; NCI/ADR-RES ovarian; T-47D breast; BT-549 breast; MDA-MB-435 melanoma; SW-620 colon; MCF7 breast; HCT-116 colon; HCC-2998 colon; KM12 colon.
Assay in all cases: NCI-60 one-dose screen, 48 h (100 = growth as untreated, 0 = no growth, -100 = all killed)
Details in all cases: 10 µM

As for `c1ccc(CNc2ncnc3scc(-c4cccs4)c23)nc1`, the growth was 40.9% with RPMI-8226 leukemia; 63.1% with OVCAR-8 ovarian; 99% with OVCAR-5 ovarian; 41.2% in the assay with OVCAR-4 ovarian; 85.1% in the assay on SK-OV-3 ovarian; 63.6% in the assay on IGROV1 ovarian. Further, the growth in the assay with OVCAR-3 ovarian is 52.8%; in the assay on HS 578T breast it was 79.7%; in the assay on NCI/ADR-RES ovarian, 58.8%; with T-47D breast, 47.3%; in the assay on BT-549 breast, 63.7%; with MDA-MB-435 melanoma, 63.7%. Besides, the growth in the assay on SW-620 colon was 86.1%; with MCF7 breast, 67.1%; with HCT-116 colon, 66.5%; in the assay with HCC-2998 colon, 106%.
With `COc1ccc(NC(=O)Cc2nc3nc4sc(C)c(C)c4c(=O)n3[nH]2)cc1`, the growth was 90.5% in the assay with RPMI-8226 leukemia; 101% in the assay with OVCAR-8 ovarian; 108% with OVCAR-5 ovarian; 113% in the assay with OVCAR-4 ovarian; 104% with SK-OV-3 ovarian; 101% in the assay on IGROV1 ovarian. Besides, the growth with OVCAR-3 ovarian is 115%; in the assay on HS 578T breast, 107%; with NCI/ADR-RES ovarian, 103%; with T-47D breast, 96.2%; in the assay with BT-549 breast, 103%; in the assay on MDA-MB-435 melanoma it was 105%. In addition, the growth in the assay with SW-620 colon is 104%; in the assay on MCF7 breast it was 96%; in the assay on HCT-116 colon it was 101%; in the assay with HCC-2998 colon, 98.1%; with KM12 colon, 104%.
For `COc1cc(NC(=O)CCSc2nc3ccc(Cl)cc3c(=O)n2Cc2ccccc2)cc(OC)c1OC`, the growth in the assay on RPMI-8226 leukemia is 42.5%; in the assay on OVCAR-8 ovarian it was 73.9%; with OVCAR-5 ovarian it was 88.8%; in the assay on OVCAR-4 ovarian, 61.5%; in the assay on SK-OV-3 ovarian, 82%; in the assay on IGROV1 ovarian it was 101%. The growth with OVCAR-3 ovarian was 93.4%; in the assay on HS 578T breast it was 40.3%; with NCI/ADR-RES ovarian, 84.3%; with T-47D breast, 64.2%; with BT-549 breast, 73%; in the assay on MDA-MB-435 melanoma, 89%. Besides, the growth with SW-620 colon is 86.2%; in the assay on MCF7 breast, 70%; with HCT-116 colon it was 53%; in the assay with HCC-2998 colon it was 100%.
In the case of `O=C1/C(=C\c2ccc(Cl)cc2)CN(C(=S)Nc2ccccc2)C/C1=C\c1ccc(Cl)cc1`, the growth was -29.8% (active) in the assay with RPMI-8226 leukemia; -5.17% (active) with OVCAR-8 ovarian; -74.1% (active) in the assay with OVCAR-5 ovarian; -26% (active) with OVCAR-4 ovarian; -42.3% (active) with SK-OV-3 ovarian; -72.9% (active) with IGROV1 ovarian. Besides, the growth was -87.6% (active) in the assay with OVCAR-3 ovarian; -23.1% (active) in the assay with HS 578T breast; 1.25% (active) in the assay on NCI/ADR-RES ovarian; -2.82% (active) with T-47D breast; -66.6% (active) with BT-549 breast; -82.1% (active) with MDA-MB-435 melanoma. The growth in the assay with SW-620 colon was -84.9% (active); in the assay with MCF7 breast, -83.9% (active); with HCT-116 colon it was -62.8% (active); with HCC-2998 colon, -89% (active).
In the case of `N=C(N)c1ccc(-c2ccc(-c3cccs3)s2)s1`, the growth in the assay with RPMI-8226 leukemia was -46.6% (active); in the assay on OVCAR-8 ovarian it was -47.2% (active); with OVCAR-5 ovarian, 0.532% (active); in the assay with OVCAR-4 ovarian, -64.1% (active); in the assay on SK-OV-3 ovarian, 74.2%; in the assay on IGROV1 ovarian, 3.96% (active). The growth is -89.2% (active) in the assay on OVCAR-3 ovarian; -27.1% (active) in the assay with HS 578T breast; -29.3% (active) in the assay on NCI/ADR-RES ovarian; 70.2% with T-47D breast; 66.9% in the assay with BT-549 breast; -88.5% (active) in the assay on MDA-MB-435 melanoma. The growth with SW-620 colon is -66.4% (active); with MCF7 breast, -65% (active); in the assay with HCT-116 colon, -87% (active); in the assay on HCC-2998 colon it was -80.3% (active).
For `C#Cc1ccc(-n2c(/C=C/c3ccc(O)c(OC)c3)nc3ncccc3c2=O)cc1`, the growth in the assay on RPMI-8226 leukemia is 83.5%; in the assay on OVCAR-8 ovarian, 97.1%; with OVCAR-5 ovarian it was 108%; in the assay with OVCAR-4 ovarian, 80.8%; with SK-OV-3 ovarian, 107%; in the assay on IGROV1 ovarian, 95.6%. The growth in the assay with OVCAR-3 ovarian was 100%; in the assay on HS 578T breast, 104%; in the assay with NCI/ADR-RES ovarian it was 109%; with T-47D breast, 91.1%; in the assay with BT-549 breast, 95.5%; with MDA-MB-435 melanoma it was 71.2%. The growth in the assay with SW-620 colon is 102%; in the assay with MCF7 breast, 89.1%; in the assay with HCT-116 colon it was 97.4%; in the assay with HCC-2998 colon it was 112%.
For the molecule `C#Cc1ccc(-n2c(/C=C/c3ccc4ccccc4n3)nc3ncccc3c2=O)cc1`, the growth in the assay on RPMI-8226 leukemia is -27.7% (active); in the assay with OVCAR-8 ovarian, -16.4% (active); in the assay with OVCAR-5 ovarian, -4.33% (active); in the assay on OVCAR-4 ovarian, -62.4% (active); with SK-OV-3 ovarian, 5.05% (active); with IGROV1 ovarian, -65.6% (active). The growth is -66.8% (active) in the assay on OVCAR-3 ovarian; 11% in the assay with HS 578T breast; -6.13% (active) with NCI/ADR-RES ovarian; -51.9% (active) with T-47D breast; 5.21% (active) with BT-549 breast; -11.5% (active) in the assay on MDA-MB-435 melanoma. Moreover, the growth is -51% (active) with SW-620 colon, 6.42% (active) with MCF7 breast, -25% (active) with HCT-116 colon and -75.3% (active) in the assay on HCC-2998 colon.
Turning to `C#Cc1ccc(-n2c(/C=C/c3cc(OC)cc(OC)c3)nc3ncccc3c2=O)cc1`, the growth is 25.1% with RPMI-8226 leukemia; 66.8% in the assay with OVCAR-8 ovarian; 129% with OVCAR-5 ovarian; 60.2% in the assay on OVCAR-4 ovarian; 68.1% with SK-OV-3 ovarian; 91.9% with IGROV1 ovarian. Besides, the growth is 76.4% with OVCAR-3 ovarian; 88% with HS 578T breast; 77.1% in the assay with NCI/ADR-RES ovarian; 71.8% in the assay with T-47D breast; 65.2% in the assay on BT-549 breast; 79.1% in the assay on MDA-MB-435 melanoma. Besides, the growth in the assay on SW-620 colon is 105%; with MCF7 breast, 68.5%; with HCT-116 colon it was 74.8%; in the assay on HCC-2998 colon, 94.2%.
Regarding `N#Cc1ncc(-c2ccc(C(F)(F)F)cc2)c(NCc2cc(C(F)(F)F)cc(C(F)(F)F)c2)n1`, the growth in the assay on RPMI-8226 leukemia is -19.6% (active); in the assay with OVCAR-8 ovarian, 30.6%; in the assay on OVCAR-5 ovarian, 57.3%; in the assay with OVCAR-4 ovarian, 21%; in the assay on SK-OV-3 ovarian, 62.6%; in the assay with IGROV1 ovarian it was 40.6%. Moreover, the growth in the assay with OVCAR-3 ovarian is 11.4%; in the assay with HS 578T breast, 36%; in the assay with NCI/ADR-RES ovarian, 25.5%; with T-47D breast, 9.88% (active); in the assay on BT-549 breast it was 21.8%; in the assay on MDA-MB-435 melanoma it was 12.2%. The growth with SW-620 colon is 14.5%; with MCF7 breast, 8.58% (active); in the assay on HCT-116 colon it was 7.85% (active); in the assay with HCC-2998 colon, 45%; in the assay with KM12 colon it was 10.2%.
